# Bioassay records (PubChem)
# CHRM1 antagonist – blocks human M1 muscarinic receptor; CHO-K1 hM1, Fluo-8 calcium fluorescence, ACh EC80 antagonist; actives 1.3% (n = 360,000); inhibition, % at 3 µM; AID 588852; P11229;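 active = percent inhibition above its own plate's cutoff, namely the mean of that plate's compound wells plus 3 SD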;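 note: peak over basal fluorescence ratio during 140 s after agonist addition; 0% = ACh EC80 plus DMSO and 100% = DMSO alone without agonist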
# Target sequence (P11229 whole entry, looked up): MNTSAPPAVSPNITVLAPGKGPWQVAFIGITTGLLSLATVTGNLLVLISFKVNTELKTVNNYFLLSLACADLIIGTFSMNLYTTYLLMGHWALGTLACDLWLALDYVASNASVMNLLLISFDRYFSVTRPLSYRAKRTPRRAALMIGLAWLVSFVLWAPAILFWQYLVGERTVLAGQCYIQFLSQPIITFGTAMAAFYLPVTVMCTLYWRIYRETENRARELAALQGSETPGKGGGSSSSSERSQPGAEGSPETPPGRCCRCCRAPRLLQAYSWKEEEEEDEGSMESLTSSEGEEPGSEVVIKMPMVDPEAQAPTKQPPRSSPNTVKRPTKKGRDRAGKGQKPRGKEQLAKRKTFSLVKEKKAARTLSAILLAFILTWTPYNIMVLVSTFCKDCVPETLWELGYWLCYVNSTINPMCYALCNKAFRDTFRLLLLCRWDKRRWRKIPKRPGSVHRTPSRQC
# M1 PAM – positive allosteric modulators of human M1 muscarinic receptor. P11229. CHO-K1 hM1, Fluo-8 calcium fluorescence, ACh EC20; 0% = ACh EC20, 100% = maximal ACh. activation, % at 3 µM. actives 0.088% (n = 360,000). AID 588819; in the data active = activation above about 19%, passing the limit was not always enough
# CHO-K1 Ca ag – counter-screen for M1 agonists: effect in parental CHO-K1 cells | Fluo-8 calcium fluorescence; scaled to maximal ATP response, vehicle zero | activation, % at 3 µM | actives 0.48% (n = 360,000); in the data active = activation above about 15%;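 note: untransfected CHO-K1 host cells lacking M1 receptor as counterscreen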
# CHO-K1 Ca antag – M1 antagonist counterscreen hit in parental CHO-K1 cells. ATP-induced calcium, Fluo-8 fluorescence. inhibition, % at 3 µM. actives 0.6% (n = 360,000). AID 602250;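 active = inhibition above a per-plate cutoff, the plate's mean sample inhibition plus 3 SD, cut at about 24% in these data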;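 note: 0% = DMSO plus EC80 ATP and 100% = DMSO alone without ATP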
# M1 PAM parental – M1 PAM counterscreen hit in parental CHO-K1 cells | ATP EC20, Fluo-8 calcium fluorescence; 0% at ATP EC20, 100% at ATP max | activation, % at 3 µM | actives 0.02% (n = 360,000) | AID 602247;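 active = activation above the run cutoff, the mean activation of all test compounds plus 3 SD, cut at about 40% in these data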;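 note: peak over basal fluorescence ratio in a 140 s read after ATP addition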
# M1 ag – human M1 muscarinic receptor agonism; P11229; CHO-K1 hM1, Fluo-8 calcium fluorescence, agonist mode; 0% DMSO, 100% acetylcholine EC100; activation, % at 3 µM; actives 0.33% (n = 360,000); AID 588814;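 active = activation above the run's mean compound activation plus 3 SD, cut at about 16% in these data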;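 note: peak over basal fluorescence ratio within a 140 s kinetic read after compound addition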
# * marks the source's active call; other numbers are inactive results; / = no result shown. Most compounds without a hit are left out; they make up all but 2.3% or so of the library.
SMILES,CHRM1 antagonist,M1 PAM,CHO-K1 Ca ag,CHO-K1 Ca antag,M1 PAM parental,M1 ag
C=CCNC(=O)CN1C(=O)NC(C)(c2ccc(OC)cc2)C1=O (stereo not drawn),-1.7,-0.8,0.8,-3.0,-14.3,-0.2
CC1Sc2ccc(S(=O)(=O)N3CCC(C(=O)Nc4ccc(Cl)cc4)CC3)cc2NC1=O (stereo not drawn),44.8*,-14.2,8.8,31.3*,-19.6,-0.6
CCN1C(=O)c2cccc3c(N)ccc(c23)C1=O,47.9*,-37.5,72.3*,18.6,-14.6,191.9*
O=C(NCCc1cccc(F)c1)C1CCN(S(=O)(=O)c2ccc(F)cc2)CC1,-13.6,8.9,3.0,-3.8,9.8,-1.1
C=CCN1C(=O)c2ccc(C(=O)N3CCN(S(=O)(=O)c4cccc(F)c4)CC3)cc2C1=O,8.2,-2.7,1.3,4.8,9.0,-5.3
CC(C)(C)OC(=O)NCCCCCc1cn([C@@H](CO)C(=O)NCCCCCCCCCCC(=O)N2CCN(C(=O)OC(C)(C)C)CC2)nn1,74.3*,-36.0,18.5*,23.5,-14.3,-2.9
O=C(/C(=C/c1ccc(Cl)cc1)c1nc2ccccc2[nH]1)c1ccccc1,93.5*,-21.3,1.1,-11.2,16.4,-0.4
O=C(COc1ccc2c(-c3ccccc3)cc(=O)oc2c1)N1C[C@H]2C[C@@H](C1)c1cccc(=O)n1C2,-8.7,1.5,0.3,-7.6,2.0,-11.9
O=C(NCc1ccon1)C1CCC(=O)N(CCc2cccc(F)c2)C1 (stereo not drawn),-15.5,17.2,-0.1,8.1,14.7,-0.2
COc1cc(CN2CCC(C(=O)N3CCN(c4ccccc4F)CC3)CC2)cc(OC)c1O,5.8,7.8,-0.5,33.4*,-4.9,-5.2
Cc1occc(=O)c1OCc1c(F)cccc1Cl,2.0,2.9,15.8*,10.3,5.5,-7.0
Cc1c(C(=O)OCC(=O)NCCN2C(=O)CSC2=O)cccc1[N+](=O)[O-],29.1,-10.8,-0.2,29.8*,-19.3,-2.7
O=C(CN1CCCCC1)Nc1ccccc1-c1ccccc1,100.9*,-34.0,-1.1,-20.4,-0.5,-12.2
COc1cc(OC)c(N(C)C(=O)CCNC(=O)Cn2cnc3ccccc3c2=O)cc1Cl,-6.3,8.3,-0.1,-11.9,12.7,-2.6
Clc1ccc(SCCCN2CCCCC2)cc1,33.3*,-16.5,0.7,-10.7,-0.3,-5.8
Fc1c(F)c(F)c(CSc2nc3ccccc3[nH]2)c(F)c1F,4.7,-3.4,1.2,-7.4,9.7,-3.2
CCC(Oc1ccc(C)c(C)c1)C(=O)N1CCCN(C)CC1 (stereo not drawn),-0.6,-2.1,0.5,-13.2,6.6,-6.0
CC(/C=N/NC(=O)c1sc(N)nc1C)=C\c1ccccc1,-2.9,8.0,1.8,-11.9,18.1,25.1*
COc1cc(OC)cc(C(=O)NCC(=O)OCC(=O)Nc2ccc(C)c(S(=O)(=O)N3CCOCC3)c2)c1,7.7,14.9,1.3,-3.4,-6.7,4.5
Cc1nc(C)n(C(C)CNC(=O)c2ccco2)n1 (stereo not drawn),-18.2,19.8,0.8,-15.2,25.5,3.9
CCn1c(NCc2ccccn2)nc2ccccc21,0.6,4.8,-0.3,24.0*,-8.3,-2.0
C#CCOCCOCCOCCNc1nc(N2CCN(C(=O)CCCCCCCCCCNC(=O)Cn3cc(CCCCCN)nn3)CC2)nc(N2CCN(C(=O)CCCCCCCCCCNC(=O)[C@@H](CCC(=O)O)n3cc(CCCCCN)nn3)CC2)n1,16.6,-14.7,3.8,-7.5,9.7,0.6
CC(C)c1ccc(OCc2ccc(C(=O)N3CCCC3)o2)cc1,19.6,-7.2,4.5,-4.0,-15.6,-3.6
COc1ccc(C(=O)N2C=Cc3ccccc3C2C(N)=O)cc1 (stereo not drawn),-9.4,7.2,9.7,7.8,5.7,0.3
OC(COc1ccc2c(c1)CCC2)CN1CCN(c2ccccc2F)CC1 (stereo not drawn),-3.8,1.5,2.8,-17.1,10.9,-7.3
SMILES,CHRM1 antagonist,M1 PAM,CHO-K1 Ca ag,CHO-K1 Ca antag,M1 PAM parental,M1 ag
CCc1ccc(C(=O)NNC(=O)c2ccc(=O)n(C)n2)cc1,0.9,1.5,0.7,-6.2,1.8,-2.2
CCOC(=O)C1CCCN(C/C=C/c2ccccc2[N+](=O)[O-])C1 (stereo not drawn),27.6*,-15.7,1.8,-7.4,20.2,-6.7
Cc1ccc(-c2c(C(=O)N/N=C/c3ccco3)nnn2-c2nonc2N)cc1,9.4,-2.8,15.7*,-7.1,28.4,7.4
COc1ccccc1-n1c(O)c(C=NCc2ccccn2)c2ccccc2c1=O,-9.9,8.2,18.1*,-2.3,13.0,2.5
CCOC(=O)c1sc(NC(=O)CSc2n[nH]c(-c3ccccc3)n2)c(C#N)c1C,19.3,-14.7,10.1,26.5*,0.8,5.5
CN(C)CCCN1C(=O)c2cccc3c(Br)ccc(c23)C1=O,-1.6,-1.1,1.0,-12.2,11.8,-3.6
Cc1c(O)cc2c(c1O)C(=O)CC(c1ccccc1)O2 (stereo not drawn),101.9*,-33.2,25.8*,85.0*,-13.6,58.5*
CCCCN1C(C(=O)Nc2ncccn2)=C(O)c2ccccc2S1(=O)=O,-12.9,6.8,0.1,-4.5,0.2,-2.4
Cc1ccc(-c2csc(NC(=O)c3cc([N+](=O)[O-])ccc3N3CCOCC3)n2)cc1,-11.3,3.7,0.1,-3.2,5.5,-1.8
O=C1Nc2ccccc2Oc2cc([N+](=O)[O-])cc(Oc3ccccc3)c21,-6.8,3.9,3.9,2.7,7.8,3.0
O=C(Nc1cccc(NC(=O)c2ccccc2Cl)c1)c1ccc([N+](=O)[O-])o1,16.6,-18.3,17.0*,4.1,-10.2,-2.2
COc1ccc(N2CCN(c3c(S(=O)(=O)c4ccccc4)cnc4ccc(OC)cc34)CC2)cc1,13.5,-15.2,0.6,0.6,5.0,-4.9
COc1cc(-c2noc(C)c2-c2ccc(N(C)C)nc2)cc(OC)c1OC,20.2,-12.3,32.4*,-7.6,13.0,34.0*
CCOc1ccc(CN2CCC(Cc3ccccc3)CC2)cc1,58.5*,-28.8,1.1,2.3,-10.7,-8.4
CC(=O)NS(=O)(=O)c1ccc(Nc2ccc([N+](=O)[O-])c3nonc23)cc1,-3.9,4.1,2.2,-22.7,24.6,-1.2
CCOc1ccc(Cl)cc1-c1cc(C(=O)NC2CCCCC2)[nH]n1,-25.2,6.5,-0.1,-17.0,21.0,-10.2
Cc1cccc(C)c1OCc1cc(C(=O)N2CCC(c3ccncc3)CC2)no1,29.2*,-13.7,11.3,9.9,6.0,-0.8
COc1ccc(CN(C)C(=O)C2CCN(C(=O)Nc3ccccc3)CC2)cc1,18.7,-6.5,0.8,25.5*,-27.2,0.0
Cc1ccc(CNC(=S)Nc2cc(C(=O)O)ccc2C)cc1,2.9,-5.2,0.0,31.2*,-18.6,-4.0
CC1CCC(C(C)C)C(OC(=O)Cn2c(-c3ccc(F)cc3)[n+](C)c3ccccc32)C1 (stereo not drawn),51.3*,-26.2,0.9,22.8,-9.3,-10.6
COc1cccc(/C=N/n2c(-c3n[nH]c4c3CCC4)n[nH]c2=S)c1OC,75.7*,-26.1,0.3,-10.0,-0.9,-7.4
